Measured values published in PubChem BioAssay AID1159580 (chemical genetic matrix, 2015).
Among all 5,500 compounds or so, about 2,000 (36%) were called active. Roughly 18% stayed inconclusive and do not appear here. Cut-off read from the data, not from the text of the source: active = normalized growth mostly below about 0.91 (no sharp cut-off); inconclusive = no clear call, values can overlap the other calls; inactive = mostly above about 0.92. The list shows a part of the results.

Assay: chemical genetic growth profiling, strain panel (AID 1159580);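 note: tested at 20 µM; growth read once vehicle control cultures reached saturation at 30 °C; 1 = growth at the plate median or of vehicle wells; lower values mean less growth of the strain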
Conditions: S. cerevisiae deletion strains, growth OD

Measured: normalized growth

CC1CC[C@@]2(OC1)O[C@H]1CC3C4CC[C@@H]5CC(=O)CC[C@]5(C)C4CC[C@]3(C)[C@H]1[C@@H]2C (stereo not given in full)
inactive: locus YBR021W, strain FUR4, stronger effect = lower value 1.01 | locus YBR229C, strain ROT2, stronger effect = lower value 1.01 | locus YCL029C, strain bik1, stronger effect = lower value 1.01 | locus YDL035C, strain GPR1, stronger effect = lower value 1.05 | locus YDL074C, strain BRE1, stronger effect = lower value 1.04 | locus YDL101C, strain DUN1, stronger effect = lower value 0.975 | locus YDL134C, strain PPH21, stronger effect = lower value 0.982 | locus YDL185W, strain tfp1, stronger effect = lower value 0.982 | locus YDL192W, strain arf1, stronger effect = lower value 1.01 | locus YDR101C, strain arx1, stronger effect = lower value 1.02 | locus YDR150W, strain NUM1, stronger effect = lower value 1 | locus YDR162C, strain NBP2, stronger effect = lower value 1 | locus YDR318W, strain mcm21, stronger effect = lower value 1 | locus YDR388W, stronger effect = lower value 0.993 | locus YDR502C, strain sam2, stronger effect = lower value 0.974 | locus YER110C, stronger effect = lower value 0.994 | locus YER155C, strain BEM2, stronger effect = lower value 0.985 | locus YER167W, strain BCK2, stronger effect = lower value 1 | locus YGL078C, strain dbp3, stronger effect = lower value 0.963 | locus YGL086W, strain mad1, stronger effect = lower value 0.989 | locus YGL248W, strain PDE1, stronger effect = lower value 0.973 | locus YGR078C, strain PAC10, stronger effect = lower value 0.993 | locus YGR135W, strain pre9, stronger effect = lower value 0.948 | locus YGR252W, strain gcn5, stronger effect = lower value 0.997 | locus YHR079C, strain IRE1 (second series), stronger effect = lower value 0.996 | locus YHR094C, strain hxt1, stronger effect = lower value 0.985 | locus YHR129C, strain ARP1, stronger effect = lower value 0.996 | locus YHR200W, strain rpn10, stronger effect = lower value 0.987 | locus YIL066C, strain RNR3, stronger effect = lower value 1.02 | locus YIL073C, strain SPO22, stronger effect = lower value 0.983 | locus YIL125W, strain kgd1, stronger effect = lower value 1 | locus YIR030C, strain dcg1, stronger effect = lower value 0.98 | locus YJL095W, strain BCK1, stronger effect = lower value 0.977 | locus YJL134W, strain LCB3, stronger effect = lower value 0.991 | locus YJL168C, strain set2, stronger effect = lower value 0.986 | locus YJL187C, strain SWE1 (second series), stronger effect = lower value 0.968 | locus YKL009W, strain mrt4, stronger effect = lower value 0.986 | locus YKL068W, stronger effect = lower value 0.985 | locus YKL085W, strain MDH1 (second series), stronger effect = lower value 0.984 | locus YKL085W, strain MDH1, stronger effect = lower value 0.984 | locus YKR001C, strain vps1, stronger effect = lower value 0.986 | locus YLR039C, strain RIC1, stronger effect = lower value 0.996 | locus YLR058C, strain SHM2, stronger effect = lower value 0.999 | locus YLR102C, strain apc9, stronger effect = lower value 0.984 | locus YLR268W, strain sec22, stronger effect = lower value 1.04 | locus YLR342W, strain FKS1 (second series), stronger effect = lower value 1.07 | locus YLR371W, strain rom2, stronger effect = lower value 1.01 | locus YLR418C, strain cdc73, stronger effect = lower value 0.942 | locus YML016C, strain PPZ1, stronger effect = lower value 0.988 | locus YML032C, strain rad52, stronger effect = lower value 1.01 | locus YML124C, strain tub3, stronger effect = lower value 0.995 | locus YMR078C, strain ctf18, stronger effect = lower value 0.985 | locus YMR223W, strain ubp8, stronger effect = lower value 0.996 | locus YMR307W, strain GAS1, stronger effect = lower value 0.94 | locus YNL067W, strain RPL9B, stronger effect = lower value 0.966 | locus YNL233W, strain BNI4, stronger effect = lower value 0.972 | locus YNL250W, strain rad50, stronger effect = lower value 0.929 | locus YNL271C, strain bni1, stronger effect = lower value 0.981 | locus YNL298W, strain CLA4, stronger effect = lower value 1 | locus YNL307C, strain MCK1, stronger effect = lower value 0.986 | locus YNR052C, strain pop2, stronger effect = lower value 0.972 | locus YOL006C, strain TOP1, stronger effect = lower value 1.16 | locus YOL012C, strain htz1 1.11 | locus YOL147C, strain pex11, stronger effect = lower value 1.01 | locus YOR061W, strain CKA2, stronger effect = lower value 1.01 | locus YOR069W, strain VPS5, stronger effect = lower value 0.989 | locus YOR136W, strain idh2, stronger effect = lower value 0.992 | locus YOR144C, strain elg1, stronger effect = lower value 0.992 | locus YOR184W, strain ser1, stronger effect = lower value 1.06 | locus YOR316C, strain cot1, stronger effect = lower value 0.986 | locus YPR119W, strain clb2, stronger effect = lower value 0.985 | locus YPR141C, strain kar3, stronger effect = lower value 0.973 | locus YPR163C, strain tif3, stronger effect = lower value 0.993 | locus YPR167C, strain met16, stronger effect = lower value 0.985 | strain wtn01, stronger effect = lower value 1.01
